Test results taken from PubChem BioAssay AID932 (The Scripps Research Institute Molecular Screening Center, 2007).
The whole screen tested about 200,000 compounds, of which about 5,100 (2.5%) were called active. Shown is part of a subset that was picked to be rich in actives. Values without a mark were called inactive.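 Rule for the calls: active = activation above the screen-wide mean activation plus 3 SD (cut at about 130% in these data); inactive = the rest.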

Test: potentiators of IFN-gamma driven STAT1 reporter – cell-based, HTS, luciferase reporter, primary screen (AID 932);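 note: raw ratio to IFN-gamma control signal so 100% means no change and 0% no light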
Conditions: NIH 3T3 STAT1-luciferase reporter, luminescence, at 5.5 µM, active compounds read high, 100% = IFN-gamma alone, no compound

Row | SMILES | activation (% of control)
1 | CC1(C)CC(N(Cc2ccccc2)C(=O)Cc2ccccc2)CCO1 (configuration not stated) | 89.7%
2 | O=C(/C=C/NCc1ccc(F)cc1)c1ccccc1 | 117%
3 | C=CS(=O)c1sc(Cl)c(N2CCOCC2)c1[N+](=O)[O-] (configuration not stated) | 86.3%
4 | Cc1ccc(S(=O)(=O)N2CCOCC2)cc1C(=O)OC1CCCCC1=O (configuration not stated) | 97%
5 | Cc1cccc(-n2cnc(C(=O)NNC(=S)Nc3ccccc3)c2)n1 | 92%
6 | Cc1ccccc1OCC(O)CN1CCN(c2ccccn2)CC1 (configuration not stated) | 104%
7 | O=C(COC(=O)/C=C/c1nc2ccccc2s1)Nc1ccccc1Oc1ccccc1 | 95.5%
8 | CCN(CC)S(=O)(=O)c1ccc(OC(C)C)c(N)c1 | 98.6%
9 | O=S(=O)(NCCc1ccc(F)cc1)c1cccc2cccnc12 | 102%
10 | C/C(=N\NS(=O)(=O)c1ccc(Br)cc1)c1cccs1 | 95.4%
11 | Cc1ccc2nc(-c3ccc(NC(=O)c4cccnc4)cc3)oc2c1 | 93.8%
12 | N#CC(=C1CCCC1)c1nc(-c2ccc(Cl)cc2)cs1 | 110%
13 | Cc1ccc(-c2csc(NC(=O)c3cccs3)n2)cc1 | 123%
14 | CCOCCCNC(=O)C(NC(=O)Cc1c[nH]c2ccccc12)c1ccc(OC)cc1 (configuration not stated) | 87.9%
15 | CC(C)C(=O)Nc1cccc(C(=O)Nc2ccc3c(c2)OCO3)c1 | 120%
16 | CN(Cc1nc2ccc(F)cc2[nH]1)Cc1nc(CC2CC2)no1 | 107%
17 | CCOc1ccc(C(C)=O)cc1CSc1nnc(-c2ccncc2)n1CCOC | 99.7%
18 | Cc1cccc(-n2c(C)cc(/C=N/NC(N)=S)c2C)c1 | 110%
19 | O=C(Nc1ccc2nccnc2c1)c1ccco1 | 127%
20 | c1ccc(CN2CCC(N=C3NN=C(c4ccc5c(c4)OCCO5)CS3)CC2)cc1 | 114%
21 | CN=C(c1ccccc1)c1c(C)cccc1C | 93.1%
22 | C/C(=N\Nc1ncc(Cl)cc1Cl)c1ccc(S(=O)(=O)NCc2ccco2)cc1 | 131% (active)
23 | COc1ccc(C2(CNC(=O)Cc3ccc(OC)c(OC)c3)CCCC2)cc1 | 94.7%
24 | CCOC(=O)C1=C(CC)OC(N)=C(C#N)C1c1ccc(F)cc1F (configuration not stated) | 76.9%
25 | O=C(NCCc1c[nH]c2ccccc12)c1cc2ccccc2oc1=O | 143% (active)
26 | Cc1nonc1C(=O)N/N=C/c1ccc(O)cc1 | 135% (active)

Row | SMILES | activation (% of control)
27 | O=C(c1ccc(C(F)(F)F)cc1)C1CCCN(C(=O)c2csnn2)C1 (configuration not stated) | 87.3%
28 | C/C(=N\Nc1ncc(Cl)cc1Cl)c1cccs1 | 143% (active)
29 | O=C(CC1CCCCC1)NCc1ccco1 | 108%
30 | COc1ccc(C(=O)Nc2nncs2)c(OC)c1 | 131% (active)
31 | CN(C)N(C)C(=O)C(O)(c1ccccc1)c1ccccc1 | 93.5%
32 | O=C(Nc1ccncc1)c1ccccc1[N+](=O)[O-] | 105%
33 | c1ccc(CCc2nc(-c3ccncc3)no2)cc1 | 117%
34 | c1ccc(-n2ncc3c(N4CCCC4)ncnc32)cc1 | 115%
35 | C/C(=C\C(=O)c1ccc(Br)cc1)N1CCCCC1 | 105%
36 | Cn1c(=O)c2c(nc(N3CCCCCC3)n2CC(=O)c2ccc(Br)cc2)n(C)c1=O | 94.8%
37 | COc1ccc(Br)cc1C(=O)Nc1cccc(C)c1C | 95.7%
38 | CCOC(=O)c1ccccc1N1C(=O)C2Sc3[nH]c(=O)sc3C(/C=C/c3ccccc3)C2C1=O (configuration not stated) | 114%
39 | CCNC(=S)N1CCC(c2nc3cc(C)c(C)cc3[nH]2)CC1 | 96.7%
40 | Brc1ccc2nc(N3CCCC3)sc2c1 | 134% (active)
41 | CC(C)(C)C1CCC(=NNC(=O)c2ccc(Br)o2)CC1 (configuration not stated) | 121%
42 | CCOC(=O)c1ccc(NC(=S)N2CCCC2)cc1 | 100%
43 | Cc1ccc(C(=O)Nc2cccc3ncccc23)cc1[N+](=O)[O-] | 106%
44 | Cc1ccc(NC(=O)CC2C(=O)N(Cc3ccccc3)C(=S)N2NC(=O)c2cccc(F)c2)c(C)c1 (configuration not stated) | 103%
45 | O=c1[nH]n(-c2ccc([N+](=O)[O-])cc2)c(=O)c2ccccc12 | 101%
46 | O=C(Nc1ccn(Cc2ccccc2F)n1)c1ccc(COc2ccc(Cl)cc2Cl)o1 | 105%
47 | O=C(N/N=C/c1ccc([N+](=O)[O-])cc1)C(=O)N1CCCC1 | 107%
48 | COc1ccc(-n2ncc3c(N4CCc5ccccc54)ncnc32)cc1 | 137% (active)
49 | C/C(=N\NC(=O)c1cccc(N2CCCC2=O)c1)c1ccc(N)cc1 | 113%
50 | Cc1cccc(-c2noc(-c3ccc(F)cc3)n2)c1 | 152% (active)
51 | CCOC(=O)c1ccc[n+](CC(=O)Nc2ccccc2OC(F)F)c1 | 98.5%
52 | COc1ccc2nc(SCc3ccccc3)nc(C)c2c1 | 188% (active)
